# Results from the supplement of paper PMC4466140.
# How the values were obtained:
# Test in all cases: SPOT peptide array binding signal intensity (averaged, normalized) (arbitrary units (background-subtracted, floor 0; scale differs between SH3 domains)); higher = stronger binding of the SH3 domain to the peptide
# [1] = target: AgAbp1
# In short: (§1)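 E. coli BL21(DE3) was used to express GST-fused SH3 domains from four yeast species, which were then purified on glutathione Sepharose. These were incubated at 10 μg/ml in TBS-based blocking buffer overnight at 4°C on cellulose membranes carrying synthetic 15-mer peptides, in which cysteines were replaced by serines. Binding signal is the replicate average of normalized, background-subtracted spot intensity, in arbitrary units that differ between domains.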
# [2] = target: AgBbc1
# In short: as §1
# [3] = target: AgBem1-D1
# In short: as §1
# [4] = target: AgBzz1-D1
# In short: as §1
# [5] = target: AgBzz1-D2
# In short: as §1
# [6] = target: AgCyk3
# In short: as §1
# [7] = target: AgFus1
# In short: as §1
# [8] = target: AgHof1
# In short: as §1
# [9] = target: AgHse1
# In short: as §1
# [10] = target: AgLsb1
# In short: as §1
# [11] = target: AgLsb4
# In short: as §1
# [12] = target: AgMyo5
# In short: as §1
# [13] = target: AgNbp2
# In short: as §1
# [14] = target: AgRvs167
# In short: as §1
# [15] = target: AgSho1
# In short: as §1
# [16] = target: AgSla1-D1-D2
# In short: as §1
# [17] = target: AgSla1-D3
# In short: as §1
# [18] = target: CaAbp1-D1
# In short: as §1
# [19] = target: CaAbp1-D2
# In short: as §1
# [20] = target: CaBbc1
# In short: as §1
# [21] = target: CaBem1-D1
# In short: as §1
# [22] = target: CaBzz1-D1
# In short: as §1
# [23] = target: CaBzz1-D2
# In short: as §1
# [24] = target: CaCyk3
# In short: as §1
# [25] = target: CaFus1
# In short: as §1
# [26] = target: CaHof1
# In short: as §1
# [27] = target: CaHse1
# In short: as §1
# [28] = target: CaLsb1
# In short: as §1
# [29] = target: CaLsb4
# In short: as §1
# [30] = target: CaMyo5
# In short: as §1
# [31] = target: CaNbp2
# In short: as §1
# [32] = target: CaRvs167
# In short: as §1
# [33] = target: CaRvs167-3
# In short: as §1
# [34] = target: CaSho1
# In short: as §1
# [35] = target: CaSla1-D1-D2
# In short: as §1
# [36] = target: CaSla1-D3
# In short: as §1
# [37] = target: ScAbp1
# In short: as §1
# [38] = target: ScBbc1
# In short: as §1
# [39] = target: ScBem1-D1
# In short: as §1
# [40] = target: ScBzz1-D1
# In short: as §1
# [41] = target: ScBzz1-D2
# In short: as §1
# [42] = target: ScCyk3
# In short: as §1
# [43] = target: ScFus1
# In short: as §1
# [44] = target: ScHof1
# In short: as §1
# [45] = target: ScHse1
# In short: as §1
# [46] = target: ScLsb1
# In short: as §1
# [47] = target: ScLsb2
# In short: as §1
# [48] = target: ScLsb3
# In short: as §1
# [49] = target: ScLsb4
# In short: as §1
# [50] = target: ScMyo3
# In short: as §1
# [51] = target: ScMyo5
# In short: as §1
# [52] = target: ScNbp2
# In short: as §1
# [53] = target: ScPex13
# In short: as §1
# [54] = target: ScRvs167
# In short: as §1
# [55] = target: ScSho1
# In short: as §1
# [56] = target: ScSla1-D1-D2
# In short: as §1
# [57] = target: ScSla1-D3
# In short: as §1
# [58] = target: SpAbp1-D1
# In short: as §1
# [59] = target: SpBbc1
# In short: as §1
# [60] = target: SpBzz1-D1
# In short: as §1
# [61] = target: SpBzz1-D2
# In short: as §1
# [62] = target: SpCyk3
# In short: as §1
# [63] = target: SpHof1
# In short: as §1
# [64] = target: SpHof1-2
# In short: as §1
# [65] = target: SpHof1-3
# In short: as §1
# [66] = target: SpHse1
# In short: as §1
# [67] = target: SpLsb1
# In short: as §1
# [68] = target: SpLsb4
# In short: as §1
# [69] = target: SpMyo1
# In short: as §1
# [70] = target: SpNbp2
# In short: as §1
# [71] = target: SpPex13
# In short: as §1
# [72] = target: SpRvs167
# In short: as §1
# [73] = target: SpSla1-D1-D2
# In short: as §1
# [74] = target: SpSla1-D3
# In short: as §1
binder,measurement,setting,value
SKSRLLIELPEGFFT,SPOT peptide array binding signal intensity,[1],2
same,SPOT peptide array binding signal intensity,[2],0.5
same,SPOT peptide array binding signal intensity,[3],≤ 0
same,SPOT peptide array binding signal intensity,[4],59
same,SPOT peptide array binding signal intensity,[5],78
same,SPOT peptide array binding signal intensity,[6],1
same,SPOT peptide array binding signal intensity,[7],322
same,SPOT peptide array binding signal intensity,[8],18.5
same,SPOT peptide array binding signal intensity,[9],16
same,SPOT peptide array binding signal intensity,[10],≤ 0
same,SPOT peptide array binding signal intensity,[11],46
same,SPOT peptide array binding signal intensity,[12],≤ 0
same,SPOT peptide array binding signal intensity,[13],≤ 0
same,SPOT peptide array binding signal intensity,[14],0.5
same,SPOT peptide array binding signal intensity,[15],≤ 0
same,SPOT peptide array binding signal intensity,[16],67
same,SPOT peptide array binding signal intensity,[17],0.25
same,SPOT peptide array binding signal intensity,[18],≤ 0
same,SPOT peptide array binding signal intensity,[19],≤ 0
same,SPOT peptide array binding signal intensity,[20],19.5
same,SPOT peptide array binding signal intensity,[21],8.5
same,SPOT peptide array binding signal intensity,[22],82.5
same,SPOT peptide array binding signal intensity,[23],18.8
same,SPOT peptide array binding signal intensity,[24],≤ 0
same,SPOT peptide array binding signal intensity,[25],1020
same,SPOT peptide array binding signal intensity,[26],≤ 0
same,SPOT peptide array binding signal intensity,[27],5.25
same,SPOT peptide array binding signal intensity,[28],≤ 0
same,SPOT peptide array binding signal intensity,[29],≤ 0
same,SPOT peptide array binding signal intensity,[30],117
same,SPOT peptide array binding signal intensity,[31],34.5
same,SPOT peptide array binding signal intensity,[32],1.83
same,SPOT peptide array binding signal intensity,[33],51.8
same,SPOT peptide array binding signal intensity,[34],56.5
same,SPOT peptide array binding signal intensity,[35],≤ 0
same,SPOT peptide array binding signal intensity,[36],22
same,SPOT peptide array binding signal intensity,[37],≤ 0
same,SPOT peptide array binding signal intensity,[38],1
same,SPOT peptide array binding signal intensity,[39],11.5
same,SPOT peptide array binding signal intensity,[40],75.5
same,SPOT peptide array binding signal intensity,[41],125
same,SPOT peptide array binding signal intensity,[42],7
same,SPOT peptide array binding signal intensity,[43],317
same,SPOT peptide array binding signal intensity,[44],1.5
same,SPOT peptide array binding signal intensity,[45],89
same,SPOT peptide array binding signal intensity,[46],≤ 0
same,SPOT peptide array binding signal intensity,[47],≤ 0
same,SPOT peptide array binding signal intensity,[48],≤ 0
same,SPOT peptide array binding signal intensity,[49],≤ 0
same,SPOT peptide array binding signal intensity,[50],1
same,SPOT peptide array binding signal intensity,[51],0.5
same,SPOT peptide array binding signal intensity,[52],≤ 0
same,SPOT peptide array binding signal intensity,[53],≤ 0
same,SPOT peptide array binding signal intensity,[54],0.667
same,SPOT peptide array binding signal intensity,[55],145
same,SPOT peptide array binding signal intensity,[56],≤ 0
same,SPOT peptide array binding signal intensity,[57],15
same,SPOT peptide array binding signal intensity,[58],≤ 0
same,SPOT peptide array binding signal intensity,[59],≤ 0
same,SPOT peptide array binding signal intensity,[60],68.5
same,SPOT peptide array binding signal intensity,[61],0.25
same,SPOT peptide array binding signal intensity,[62],1
same,SPOT peptide array binding signal intensity,[63],204
same,SPOT peptide array binding signal intensity,[64],13.5
same,SPOT peptide array binding signal intensity,[65],7.5
same,SPOT peptide array binding signal intensity,[66],45.5
same,SPOT peptide array binding signal intensity,[67],≤ 0
same,SPOT peptide array binding signal intensity,[68],≤ 0
same,SPOT peptide array binding signal intensity,[69],0.5
same,SPOT peptide array binding signal intensity,[70],≤ 0
same,SPOT peptide array binding signal intensity,[71],≤ 0
same,SPOT peptide array binding signal intensity,[72],2
same,SPOT peptide array binding signal intensity,[73],≤ 0
same,SPOT peptide array binding signal intensity,[74],≤ 0
QPQRTAPKPPISAPR,SPOT peptide array binding signal intensity,[61],14.5
same,SPOT peptide array binding signal intensity,[62],0.5
same,SPOT peptide array binding signal intensity,[63],≤ 0
same,SPOT peptide array binding signal intensity,[64],7.5
same,SPOT peptide array binding signal intensity,[65],≤ 0
same,SPOT peptide array binding signal intensity,[66],≤ 0
same,SPOT peptide array binding signal intensity,[67],≤ 0
same,SPOT peptide array binding signal intensity,[68],27.5
same,SPOT peptide array binding signal intensity,[69],2550
same,SPOT peptide array binding signal intensity,[70],22.5
same,SPOT peptide array binding signal intensity,[71],1
same,SPOT peptide array binding signal intensity,[72],2.33
same,SPOT peptide array binding signal intensity,[73],≤ 0
same,SPOT peptide array binding signal intensity,[74],≤ 0
